Assay results taken from PubChem BioAssay AID2540 (Sanford-Burnham Center for Chemical Genomics, 2010).
Screen size: about 330,000 compounds; about 4,100 (1.2%) were called active. This is one part of a sample in which actives are shown more often than they occur. Rule as the data show it: active = inhibition above about 50%; inactive = the rest.

Biological target: Sentrin-specific protease 8 (Homo sapiens) (UniProt Q96LD8)
Assay: blockers of human SENP8 peptidase activity – biochemical, luminescence, primary screen (AID 2540)
Settings: purified SENP8, Z-RLRGG-aminoluciferin cleavage, at 10 µM, active compounds read high

Sequence of Sentrin-specific protease 8 (Homo sapiens) (Q96LD8 whole entry, looked up): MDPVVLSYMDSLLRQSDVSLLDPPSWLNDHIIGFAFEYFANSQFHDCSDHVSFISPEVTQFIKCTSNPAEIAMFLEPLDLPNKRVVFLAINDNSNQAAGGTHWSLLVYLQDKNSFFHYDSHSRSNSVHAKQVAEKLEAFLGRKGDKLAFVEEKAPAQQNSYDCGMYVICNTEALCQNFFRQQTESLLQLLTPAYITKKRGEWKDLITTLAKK

| SMILES | inhibition |
| --- | --- |
| CCOc1ccc(CN(CCCl)CCCl)cc1C(=O)OC | -7.06% (inactive) |
| COc1cc(Cn2c(N)c(C(=O)NCc3ccco3)c3nc4ccccc4nc32)cc(OC)c1OC | 90.9% (active) |
| CN(C)P(=S)(Nc1ccccc1)C(Cl)(Cl)Cl (stereo not given) | -7.38% (inactive) |
| COc1cccc(-c2nc3ccc(N4CCN(C)CC4)cc3[nH]2)c1 | 57.4% (active) |
| CC(=O)c1ccc(OC(NC(=O)Cc2ccccc2)C(Cl)(Cl)Cl)cc1 (stereo not given) | -0.124% (inactive) |
| Cc1nc2ccc(N3CCN(C)CC3)cc2nc1C | -5.08% (inactive) |
| CN1CCN(c2cc(N3CCNCC3)ccc2[N+](=O)[O-])CC1 | 2.96% (inactive) |
| CCOC(=O)c1c(N)n(Cc2ccccc2)c2nc3ccccc3nc12 | 9.31% (inactive) |
| COc1ccccc1CN1CCN(C(=O)Cc2ccccc2)CC1 | -9.12% (inactive) |
| CCOC(=O)c1c(N)n(CCN2CCOCC2)c2nc3ccccc3nc12 | 2.3% (inactive) |
